# Test results reported in PubChem BioAssay (EPA / NIEHS).
# Inconclusive results are not listed. Active and inactive are the calls of the source. How the source made its calls, unless noted: active means hit-call score of the fitted dose curve at least 0.9, where 1 is the maximum; inactive means score below 0.9.
# Key:
# [1] = read-out: Interleukin-1 alpha (IL1a), IL1A (gene 3552); test: BSK_LPS_IL1a: BioMAP Diversity Plus: LPS Assay for Interleukin-1 alpha (IL1a) Biomarker Activity (AID 2283080); conditions: primary human HUVEC with PBMC; actives raise or lower the signal
# Summary of the method: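 Human umbilical vein endothelial cells co-cultured with peripheral blood mononuclear cells were LPS-stimulated and exposed to test chemicals for 24 h. IL-1 alpha was quantified by ELISA, with bidirectional curve fitting against DMSO as the negative control and baseline.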
# [2] = read-out: Monocyte Chemoattractant Protein-1 (MCP1), CCL2 (gene 6347); test: BSK_LPS_MCP1: BioMAP Diversity Plus: LPS Assay for Monocyte Chemoattractant Protein-1 (MCP1) Biomarker Activity (AID 2283081); conditions: primary human HUVEC with PBMC; actives raise or lower the signal;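 on AC50: secreted MCP-1 protein quantified by ELISA in culture supernatant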
# Summary of the method: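 HUVEC plus PBMC co-culture (human primary cells, LPS system) exposed to test chemical for 24 h; MCP-1 measured by ELISA. Bidirectional curve fitting against DMSO baseline; parallel SRB total-protein staining flags overt cytotoxicity.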
# [3] = BSK_LPS_PGE2: BioMAP Diversity Plus: LPS Assay for Prostaglandin E2 (PGE2) Biomarker Activity (AID 2283082); conditions: primary human HUVEC with PBMC; actives raise or lower the signal;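 on AC50: secreted prostaglandin E2 measured by ELISA in LPS-stimulated co-culture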
# Summary of the method: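 Endpoint derived from bidirectional curve fitting versus DMSO of ELISA-measured PGE2 in LPS-stimulated human primary vascular co-culture (HUVEC with PBMC) harvested at 24 h.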
# [4] = read-out: Macrophage colony-stimulating factor (MCSF), CSF1 (gene 1435); test: BSK_LPS_MCSF: BioMAP Diversity Plus: LPS Assay for Macrophage colony-stimulating factor (MCSF) Biomarker Activity (AID 2283083); conditions: primary human HUVEC with PBMC; actives raise or lower the signal
# Summary of the method: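 Human umbilical vein endothelial cells co-cultured with peripheral blood mononuclear cells were exposed to compound for 24 h. M-CSF levels were measured by ELISA, and bidirectional curve fitting used DMSO as the negative control and baseline.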
# [5] = read-out: Tissue Factor, F3 (gene 2152); test: BSK_LPS_TissueFactor: BioMAP Diversity Plus: LPS Assay for Tissue Factor Biomarker Activity (AID 2283084); conditions: primary human HUVEC with PBMC; actives raise or lower the signal
# Summary of the method: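 Human umbilical vein endothelial cells co-cultured with peripheral blood mononuclear cells were dosed and stimulated with LPS. Cell-surface CD142 was quantified by ELISA at 24 h. Activity was fitted bidirectionally against DMSO baseline.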
# [6] = read-out: Tumor necrosis factor (Homo sapiens) (UniProt P01375); test: BSK_LPS_TNFa: BioMAP Diversity Plus: LPS Assay for Tumour Necrosis Factor alpha (TNFa) Biomarker Activity (AID 2283085); conditions: primary human HUVEC with PBMC; actives raise or lower the signal
# Summary of the method: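 Primary human vascular co-culture of HUVEC and PBMC; TNFa ELISA 24 h after treatment, analysed as increase or decrease relative to DMSO control.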
# [7] = read-out: Vascular cell adhesion molecule 1 (VCAM1), VCAM1 (gene 7412); test: BSK_LPS_VCAM1: BioMAP Diversity Plus: LPS Assay for Vascular cell adhesion molecule 1 (VCAM1) Biomarker Activity (AID 2283086); conditions: primary human HUVEC with PBMC; actives raise or lower the signal
# Summary of the method: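 Primary human vascular co-culture (umbilical vein endothelium plus PBMC) stimulated with LPS received chemical; 24 h later VCAM-1 was read by ELISA. Overt cytotoxicity was assessed by sulforhodamine B staining of parallel cultures at the same time point.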
# CD38, CD38 (gene 952) = test: BSK_SAg_CD38: BioMAP Diversity Plus: SAg Assay for CD38 Biomarker Activity (AID 2283087); conditions: primary human HUVEC with PBMC; actives raise or lower the signal
# Summary of the method: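 Fluorescence ELISA of cell-surface CD38 served as the read-out, with either increase or decrease fitted against DMSO controls. Cells were a human umbilical vein endothelium plus PBMC co-culture under SEB/TSST-1 stimulation, measured 24 h after dosing.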
# CD69, CD69 (gene 969) = test: BSK_SAg_CD69: BioMAP Diversity Plus: SAg Assay for CD69 Biomarker Activity (AID 2283089); conditions: primary human HUVEC with PBMC; actives raise or lower the signal
# Summary of the method: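 Primary human vascular co-culture (umbilical vein endothelium with peripheral blood mononuclear cells) exposed to test chemical for 24 h. CD69 levels quantified by fluorescence ELISA; DMSO served as negative control for bidirectional fitting.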
# [8] = read-out: Monocyte Chemoattractant Protein-1 (MCP1), CCL2 (gene 6347); test: BSK_SAg_MCP1: BioMAP Diversity Plus: SAg Assay for Monocyte Chemoattractant Protein-1 (MCP1) Biomarker Activity (AID 2283090); conditions: primary human HUVEC with PBMC; actives raise or lower the signal
# Summary of the method: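 MCP-1 levels in the endothelial–PBMC SAg co-culture were quantified by ELISA at 24 h post-dosing; both increases and decreases versus DMSO scored. Cytotoxicity monitored by SRB total protein in parallel cultures.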
# [9] = read-out: E-selectin (Homo sapiens) (UniProt P16581); test: BSK_SAg_Eselectin: BioMAP Diversity Plus: SAg Assay for Eselectin Biomarker Activity (AID 2283091); conditions: primary human HUVEC with PBMC; actives raise or lower the signal
# Summary of the method: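 HUVEC co-cultured with PBMC, compound dosed then read at 24 h; E-selectin measured by ELISA. Activity fitted bidirectionally against DMSO as negative control and baseline.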
# [10] = read-out: Monokine induced gamma interferon (MIG), CXCL9 (gene 4283); test: BSK_SAg_MIG: BioMAP Diversity Plus: SAg Assay for Monokine induced gamma interferon (MIG) Biomarker Activity (AID 2283092); conditions: primary human HUVEC with PBMC; actives raise or lower the signal
# Summary of the method: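 Endothelial cells and PBMC were co-cultured, exposed to test chemicals, and sampled 24 h later. MIG was measured by ELISA, and responses were fitted in both directions relative to DMSO.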
# [11] = BSK_SAg_PBMCCytotoxicity: PBMC Cytotoxicity Assessment in the BioMAP Diversity Plus: SAg Assay (AID 2283093); conditions: primary human HUVEC with PBMC;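 further: PBMC viability measured as Alamar Blue reduction fluorescence at 546/580 nm; fitted both ways against DMSO so a hit may be loss or gain of signal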;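 on AC50: PBMC superantigen activated with SEB plus TSST-1 one hour after compound addition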
# Summary of the method: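 Compound added to 75,000 PBMC/well for 1 h; SEB and TSST-1 then added at 20 ng/mL final each; 90 h incubation; Alamar Blue 6 h; read 546/580 nm ex/em. Activity fitted bidirectionally relative to DMSO baseline.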
# [12] = read-out: Interleukin-8 (IL8), CXCL8 (gene 3576); test: BSK_SAg_IL8: BioMAP Diversity Plus: SAg Assay for Interleukin-8 (IL8) Biomarker Activity (AID 2283094); conditions: primary human HUVEC with PBMC; actives raise or lower the signal
# Summary of the method: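 In this co-culture of human umbilical vein endothelium with peripheral blood mononuclear cells, IL-8 is assayed by ELISA at 24 h. DMSO serves as baseline for bidirectional curve fitting.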
# [13] = BSK_SAg_Proliferation: Cell Proliferation Assessment in the BioMAP Diversity Plus: SAg Assay (AID 2283095); conditions: primary human HUVEC with PBMC;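 further: relative cell number as total protein by SRB absorbance in sub-confluent culture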
# Summary of the method: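 Readout is SRB-stained protein (560 nm) in a primary human HUVEC and PBMC co-culture; sub-confluent cultures are read at 96 h. Activity is fitted bidirectionally using DMSO as baseline.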
# [14] = BSK_SAg_SRB: Viability Assessment in the BioMAP Diversity Plus: SAg Assay (AID 2283096); conditions: primary human HUVEC with PBMC;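 further: cells read one day after compound addition; hits may be either gain or loss of signal compared with DMSO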
# Summary of the method: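 Total protein by sulforhodamine B staining, 24 h after dosing, in HUVEC–PBMC co-culture; DMSO-referenced bidirectional fitting.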
# [15] = target: human CYP1A1, CYP1A1 (gene 1543) (UniProt P04798); test: NVS_ADME_hCYP1A1: NovaScreen (NVS) CYP450-related Enzyme Activity (ADME) Assay for human CYP1A1 (AID 2283100; active means hit-call score of the fitted dose curve at least 0.9, where 1 is the maximum)
# human CYP1A1, CYP1A1 (gene 1543), sequence (P04798 whole entry, looked up): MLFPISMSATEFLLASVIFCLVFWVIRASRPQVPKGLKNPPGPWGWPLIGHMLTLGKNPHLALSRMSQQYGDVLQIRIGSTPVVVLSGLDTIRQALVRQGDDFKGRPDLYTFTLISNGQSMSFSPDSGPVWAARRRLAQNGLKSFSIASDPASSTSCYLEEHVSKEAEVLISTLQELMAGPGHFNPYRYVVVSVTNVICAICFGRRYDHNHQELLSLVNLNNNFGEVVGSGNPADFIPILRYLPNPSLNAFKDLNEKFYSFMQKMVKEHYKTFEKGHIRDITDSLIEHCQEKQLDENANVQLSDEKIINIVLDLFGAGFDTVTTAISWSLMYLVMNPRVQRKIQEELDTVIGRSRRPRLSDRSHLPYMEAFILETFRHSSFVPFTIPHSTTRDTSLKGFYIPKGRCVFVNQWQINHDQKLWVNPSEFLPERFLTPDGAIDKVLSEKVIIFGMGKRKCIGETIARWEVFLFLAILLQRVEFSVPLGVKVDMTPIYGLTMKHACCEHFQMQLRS
# Summary of the method: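 Cell-free fluorescence assay of recombinant human CYP1A1 activity with a specific substrate, read 1 h after dosing. Compounds were screened in duplicate at 10 uM, then hits tested in concentration-response up to 20 uM; acetonitrile served as baseline.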
# Tumor necrosis factor (Homo sapiens), sequence (P01375 whole entry, looked up): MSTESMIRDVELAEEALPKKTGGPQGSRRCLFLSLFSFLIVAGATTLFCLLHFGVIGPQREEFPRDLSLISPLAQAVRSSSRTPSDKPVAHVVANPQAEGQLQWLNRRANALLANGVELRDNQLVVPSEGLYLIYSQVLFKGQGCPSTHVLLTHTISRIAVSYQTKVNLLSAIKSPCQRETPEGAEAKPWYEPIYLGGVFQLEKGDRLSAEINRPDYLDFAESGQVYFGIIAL
# E-selectin (Homo sapiens), sequence (P16581 whole entry, looked up): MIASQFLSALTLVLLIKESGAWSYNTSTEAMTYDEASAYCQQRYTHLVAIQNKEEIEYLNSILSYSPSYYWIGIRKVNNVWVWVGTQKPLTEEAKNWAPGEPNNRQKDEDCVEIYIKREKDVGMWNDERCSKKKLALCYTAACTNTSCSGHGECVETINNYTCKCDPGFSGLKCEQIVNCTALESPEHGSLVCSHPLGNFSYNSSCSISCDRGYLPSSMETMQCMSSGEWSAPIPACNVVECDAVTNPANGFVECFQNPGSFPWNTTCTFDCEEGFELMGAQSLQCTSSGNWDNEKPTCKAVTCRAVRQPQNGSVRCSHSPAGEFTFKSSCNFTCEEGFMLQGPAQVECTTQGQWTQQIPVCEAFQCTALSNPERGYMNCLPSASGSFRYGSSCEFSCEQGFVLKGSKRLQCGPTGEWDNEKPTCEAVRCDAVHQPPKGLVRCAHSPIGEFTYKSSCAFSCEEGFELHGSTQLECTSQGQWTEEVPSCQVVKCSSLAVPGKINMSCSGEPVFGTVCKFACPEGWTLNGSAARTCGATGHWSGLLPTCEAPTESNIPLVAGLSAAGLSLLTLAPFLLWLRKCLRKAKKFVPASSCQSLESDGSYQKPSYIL
structure (smiles),measurement,setting,value
CCC1(c2ccccc2)C(=O)N=C(O)NC1=O (configuration not stated),outcome,[1],inactive
same,outcome,[2],inactive
same,outcome,[3],inactive
same,outcome,[4],inactive
same,outcome,[5],inactive
same,outcome,[6],inactive
same,outcome,[7],inactive
same,outcome,"CD38, CD38 (gene 952)",inactive
same,outcome,"CD69, CD69 (gene 969)",inactive
same,outcome,[8],inactive
same,outcome,[9],inactive
same,outcome,[10],inactive
same,outcome,[11],inactive
same,outcome,[12],inactive
same,outcome,[13],inactive
same,outcome,[14],inactive
Nc1cc2c3c(c1)C(c1ccccc1)=N[C@@H](NC(=O)c1cccnc1)C(=O)N3CC2,outcome,[1],inactive
same,outcome,[2],inactive
same,outcome,[3],inactive
same,outcome,[4],inactive
same,outcome,[5],inactive
same,AC50,[6],1460 nM (active)
same,outcome,[7],inactive
same,outcome,"CD38, CD38 (gene 952)",inactive
same,outcome,[8],inactive
same,AC50,[9],1120 nM (active)
same,outcome,[10],inactive
same,outcome,[11],inactive
same,outcome,[12],inactive
same,outcome,[13],inactive
same,outcome,[14],inactive
c1ccc2c(c1)sc1ccccc12,outcome,[1],inactive
same,outcome,[2],inactive
same,AC50,[3],596 nM (active)
same,outcome,[4],inactive
same,outcome,[5],inactive
same,outcome,[6],inactive
same,outcome,[7],inactive
same,outcome,"CD38, CD38 (gene 952)",inactive
same,outcome,[8],inactive
same,outcome,[9],inactive
same,outcome,[10],inactive
same,outcome,[11],inactive
same,outcome,[12],inactive
same,outcome,[13],inactive
same,outcome,[14],inactive
CC(Cl)(Cl)C(=O)O,outcome,[1],inactive
same,outcome,[2],inactive
same,outcome,[3],inactive
same,outcome,[4],inactive
same,outcome,[5],inactive
same,outcome,[6],inactive
same,outcome,[7],inactive
same,outcome,"CD38, CD38 (gene 952)",inactive
same,outcome,[8],inactive
same,outcome,[9],inactive
same,outcome,[10],inactive
same,outcome,[11],inactive
same,outcome,[12],inactive
same,outcome,[13],inactive
same,outcome,[14],inactive
CC1(C)CN=C(NN=C(/C=C/c2ccc(C(F)(F)F)cc2)/C=C/c2ccc(C(F)(F)F)cc2)NC1,outcome,[15],inactive
C=CC(=O)OCC(CC)(COC(=O)C=C)COC(=O)C=C,AC50,[1],1460 nM (active)
same,AC50,[2],3290 nM (active)
same,outcome,[3],inactive
same,AC50,[4],1910 nM (active)
same,AC50,[5],2290 nM (active)
same,outcome,[6],inactive
same,AC50,[7],2790 nM (active)
same,AC50,"CD38, CD38 (gene 952)",1780 nM (active)
same,AC50,[8],2600 nM (active)
same,AC50,[9],1360 nM (active)
same,AC50,[10],3360 nM (active)
same,AC50,[11],2930 nM (active)
same,AC50,[12],1700 nM (active)
same,AC50,[13],587 nM (active)
same,AC50,[14],3380 nM (active)
Cc1c([N+](=O)[O-])cc2c(c1[N+](=O)[O-])C(C)(C)CC2(C)C,outcome,[1],inactive
same,outcome,[2],inactive
same,outcome,[3],inactive
same,outcome,[4],inactive
same,outcome,[5],inactive
same,outcome,[6],inactive
same,outcome,[7],inactive
same,outcome,"CD38, CD38 (gene 952)",inactive
same,outcome,[8],inactive
same,outcome,[9],inactive
same,outcome,[10],inactive
same,AC50,[11],15300 nM (active)
same,outcome,[12],inactive
same,AC50,[13],7410 nM (active)
same,outcome,[14],inactive
CCOC(=O)c1ccccc1C(=O)OCC,outcome,[1],inactive
same,outcome,[2],inactive
same,outcome,[3],inactive
same,outcome,[4],inactive
same,outcome,[5],inactive
same,outcome,[6],inactive
same,outcome,[7],inactive
same,outcome,"CD38, CD38 (gene 952)",inactive
same,outcome,[8],inactive
same,outcome,[9],inactive
same,outcome,[10],inactive
same,outcome,[11],inactive
same,outcome,[12],inactive
same,outcome,[13],inactive
same,outcome,[14],inactive
